This experiment deals with E. coli TESEC Mtb Alr. The experiment is described as follows: growth (OD600 after 10 h); higher = more growth (less inhibition). The note with it: compound 0.1 mM. The protocol:
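TESEC Mtb Alr E. coli, or the Alr+ wild-type control, in 384-well plates with Prestwick library compounds at 0.1 mM and 1% DMSO, across arabinose induction levels of 1E3 to 1E7 nM. Growth is read as OD600 after 10 h at 37 °C in triplicate biological replicates.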

Where [1] appears, read: arabinose 1000 nM, raw OD600 reference: median of DMSO wells 0.294, cell-free background 0.041.
Setting [2] is: arabinose 10000 nM, raw OD600 reference: median of DMSO wells 0.264, cell-free background 0.041.
[3] abbreviates: arabinose 100000 nM, raw OD600 reference: median of DMSO wells 0.201, cell-free background 0.041.
Where [4] appears, read: arabinose 1000000 nM, raw OD600 reference: median of DMSO wells 0.193, cell-free background 0.041.
Setting [5] is: arabinose 10000000 nM, raw OD600 reference: median of DMSO wells 0.146, cell-free background 0.041.

In the supplement of paper PMC9262897, “Low-cost anti-mycobacterial drug discovery using engineered E. coli” (Nature Communications, 2022) one finds growth data, which are given here for eight compounds.

The structures appear in SMILES notation. Where a name gives a salt, the structure may show the parent alone. ± gives the standard deviation of the averaged measurements.

The compound `CCCCCNC(=N)N/N=C/c1c[nH]c2ccc(OC)cc12` [Tegaserod maleate] gave a growth under setting [1] of 0.047 ± 0.0021; a growth under setting [2] of 0.0443 ± 0.00086; a growth under setting [3] of 0.0455 ± 0.0016; a growth under setting [4] of 0.0451 ± 0.0011; a growth under setting [5] of 0.0474 ± 0.0038.
For `O=C(O)CN(CCN(CC(=O)O)CC(=O)O)CCN(CC(=O)O)CC(=O)O` [Pentetic acid], in that order: 0.0429 ± 0.00085, 0.03913 ± 0.00012, 0.04467 ± 5.8e-05, 0.0427 ± 0.00091 and 0.0607 ± 0.00086.
Compound `CCN(CC)CCNC(C(=O)OCCC(C)C)c1ccccc1` (stereo not given) [Camylofine chlorhydrate] had a growth under setting [1] of 0.254 ± 0.0087; a growth under setting [2] of 0.261 ± 0.0027; a growth under setting [3] of 0.208 ± 0.017; a growth under setting [4] of 0.156 ± 0.0056; a growth under setting [5] of 0.148 ± 0.0031.
The like results for `CC(=O)c1ccc2c(c1)N(CCCN(C)C)c1ccccc1S2` [Acetopromazine maleate salt] were, in that order, 0.228 ± 0.0028, 0.263 ± 0.016, 0.208 ± 0.023, 0.123 ± 0.0016 and 0.152 ± 0.0028.
For `COc1ccc2c3c1O[C@H]1C[C@@H](O)C=C[C@@]31CCN(C)C2` [Galanthamine hydrobromide], the growth runs as follows: under setting [1], 0.291 ± 0.0095; under setting [2], 0.245 ± 0.0045; under setting [3], 0.218 ± 0.014; under setting [4], 0.161 ± 0.0075; under setting [5], 0.1382 ± 0.00072.
As for `COC(=O)[C@H]1[C@H]2C[C@@H]3c4[nH]c5cc(OC)ccc5c4CCN3C[C@H]2C[C@@H](OC(=O)c2cc(OC)c(OC)c(OC)c2)[C@@H]1OC` [Reserpine], the growth is, setting by setting: under setting [1], 0.234 ± 0.027; under setting [2], 0.223 ± 0.02; under setting [3], 0.214 ± 0.012; under setting [4], 0.193 ± 0.012; under setting [5], 0.214 ± 0.0036.
Take `CC(=O)[C@H]1CC[C@H]2[C@@H]3CCC4=CC(=O)CC[C@]4(C)[C@H]3CC[C@]12C` [Progesterone]: the growth runs as follows: under setting [1], 0.175 ± 0.01; under setting [2], 0.234 ± 0.01; under setting [3], 0.145 ± 0.015; under setting [4], 0.117 ± 0.0027; under setting [5], 0.15 ± 0.012.
For `Clc1ccccc1C(c1ccccc1)(c1ccccc1)n1ccnc1` [Clotrimazole], in that order: 0.04147 ± 0.00015, 0.0452 ± 0.00099, 0.0437 ± 0.0032, 0.0467 ± 0.00068 and 0.0448 ± 0.0032.
